# Measurements as given in the supplement of paper PMC6555819.
# How the values were obtained:
# Test in all cases: PBM binding z-score (relative to random genomic background probes); higher = stronger binding; sequences stand for … in GC…GCGATTGACAGCGTAGAATGAAGG
# [1] = test system: PPARg:RXRa DBDmut IVT, anti-RXR (DBD mutation: RXRa K156A/R161A, NR concentration 270 nM, RXRa partner concentration 90 nM)
# Outline: (§1)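 On custom Agilent 4×180K arrays, double-stranded probes with 34-nt variable regions carried direct-repeat seeds, single-nucleotide variants, half-site ablations or random human genomic background. Ligand-free nuclear receptor dimers were applied for 1 h, and binding was read with antibodies against each partner (one per run). Binding z-scores come from regression-normalized fluorescence, with the random background probes as reference.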
# [2] = test system: PPARg:RXRa IVT, anti-PPARg (NR concentration 270 nM, RXRa partner concentration 90 nM)
# Outline: as §1
# [3] = test system: PPARg DBDmut:RXRa IVT, anti-PPARg (DBD mutation: PPARg1 K132A/R137A, NR concentration 270 nM, RXRa partner concentration 90 nM)
# Outline: as §1
# [4] = test system: PPARg DBDmut IVT, anti-PPARg (DBD mutation: PPARg1 K132A/R137A, NR concentration 270 nM)
# Outline: as §1
# [5] = test system: PPARg homodimer (NR concentration 180 nM)
# Outline: as §1
# [6] = test system: PXR:RXRa (NR concentration 270 nM, RXRa partner concentration 90 nM)
# Outline: as §1
# [7] = test system: PXR homodimer (NR concentration 270 nM)
# Outline: as §1
# [8] = test system: RARa:RXR (NR concentration 270 nM, RXRa partner concentration 90 nM)
# Outline: as §1
# [9] = test system: RARa homodimer (NR concentration 270 nM)
# Outline: as §1
# [10] = test system: RARb:RXRa (NR concentration 270 nM, RXRa partner concentration 90 nM)
# Outline: as §1
# [11] = test system: RARb homodimer (NR concentration 270 nM)
# Outline: as §1
# [12] = test system: RARg:RXRa (NR concentration 270 nM, RXRa partner concentration 90 nM)
# Outline: as §1
# [13] = test system: RARg homodimer (NR concentration 270 nM)
# Outline: as §1
# [14] = test system: RXRa DBDmut IVT, anti-RXR (DBD mutation: RXRa K156A/R161A, NR concentration 90 nM)
# Outline: as §1
# [15] = test system: RXRa homodimer (NR concentration 180 nM)
# Outline: as §1
# [16] = test system: THRa:RXRa (NR concentration 90 nM, RXRa partner concentration 90 nM)
# Outline: as §1
# [17] = test system: THRa homodimer (NR concentration 90 nM)
# Outline: as §1
# [18] = test system: VDR:RXRa (NR concentration 270 nM, RXRa partner concentration 90 nM)
# Outline: as §1
# [19] = test system: VDR homodimer (NR concentration 270 nM)
# Outline: as §1
Sequence,PBM binding z-score [1],PBM binding z-score [2],PBM binding z-score [3],PBM binding z-score [4],PBM binding z-score [5],PBM binding z-score [6],PBM binding z-score [7],PBM binding z-score [8],PBM binding z-score [9],PBM binding z-score [10],PBM binding z-score [11],PBM binding z-score [12],PBM binding z-score [13],PBM binding z-score [14],PBM binding z-score [15],PBM binding z-score [16],PBM binding z-score [17],PBM binding z-score [18],PBM binding z-score [19]
CAAAGTAGGTCACCGGAAGGTCAAAGTCCGCATG,8.84,9.1,4.14,2.62,6.69,6.22,1.73,7.55,2.1,5.39,5.78,8.47,7.72,1.72,7.28,4.35,2.03,6.18,3.66
CCTACTGGGCCAAAGGTCATAGATTCCAATGCTC,5.3,7.19,0.0659,-0.0407,4.53,5.14,1.46,6.41,1.47,4.4,4.32,5.69,4.78,1.1,6.28,3.22,0.866,4.17,2.27
ATGGAAAGGTCGTGAGGTGAGTATACAGAAAGGC,0.309,2.67,0.977,1.59,2.23,3.42,1.13,4.64,1.17,4.41,3.62,4.95,4.67,1.52,5.97,3.82,2.1,4,1.72
TCAGATAGGTAAAGGTGAAAGTCGAACGATATGA,2.81,2.22,0.559,0.38,1.31,0.975,0.0879,1.75,0.371,2.16,1.76,1.57,1.27,0.734,2.33,1.33,-0.218,0.979,-0.344
CTAACTAGGTCAAGGTCAAAGTCGGTTTGTGCCA,8.82,8.88,2.1,2.34,2.99,5.04,1.89,4.65,0.786,5,5.03,5.89,6.45,3.03,5.12,4.19,3.77,5.07,3.88
AGAATGAGGTTAGCAAAGATCAGGGAAACGCTTG,2.18,1.55,0.688,0.613,-0.323,0.442,-0.147,0.623,0.53,1.46,0.446,0.938,0.899,0.105,1.23,1.8,0.173,0.322,-0.135
CGTCCAAGGGCAATGCTAGGTCAGTGAAAGCATT,0.816,0.945,-1.98,-1.04,1.08,1.04,-0.135,1.55,-0.607,3.1,3.04,3.71,2.64,0.887,0.71,2.98,0.346,0.893,0.429
CCTACTGGGCCAAGGTCATTGACCAGTCAAAGCA,3.82,4.84,-0.707,-1.06,1.94,3.71,1.37,3.95,-0.225,3.45,3.43,3.87,3.66,0.966,4.1,3.67,2.29,3.38,2.59
CAAACTAGGTCAAAGGTCAAAATCGAGCCAACCA,8.4,9.49,5.76,3.58,5.14,6.99,1.48,8.9,2.19,5.94,5.03,8.72,7.08,3.07,10.1,4.95,1.51,6.43,2.94
CAAACTAGGTCACGAAAGGTCAAAGTGGAATGAC,8.3,9.14,4.86,3.3,6.09,7.22,2.33,7.85,4.81,5.72,5.92,7.79,8.41,2.4,8.35,5.24,2.81,6.71,3.84
CCTGCTAGTTCAATGGTCAGCTAAAGCAGCTCGC,0.00571,-0.344,-0.548,-1.19,0.058,0.465,-0.0496,0.242,-0.645,1.49,1.18,0.412,0.679,2.42,0.154,0.222,-0.395,0.426,0.706
ATCGAAGGGTCGAAGGTGAGTATACCCACCCGAA,-0.959,1.2,0.357,-0.0817,0.676,1.64,-0.184,2.48,-0.374,2.15,1.32,2.67,1.99,0.0916,3.12,1.05,-0.355,1.66,0.519
AGAATGGGGTTAAGATCAGGGAAACAGAATACAT,3.55,3.66,1.77,1.97,2.18,2.98,2.24,3.46,1.79,2.47,1.9,2.99,1.4,1.99,4.56,3.23,1.67,2.91,1.27
CGTCCAAGGTAAATGCTAGGTCAGTGAAAGCATT,0.714,0.881,-1.05,-0.95,0.424,0.128,-0.305,0.803,-0.343,1.61,2.15,1.85,1.23,0.0865,0.316,2.53,1.11,0.355,-0.194
CGTCCAAGGTCAATTCTAGGTCAGTGAAAGCATT,3.48,4.72,0.615,0.0326,7.64,4.96,1.82,6.11,1.9,5.19,5.03,7.43,6.42,3.52,4.75,4.64,3.17,4.61,2.76
